Vc quorum ag = inducers of Vibrio cholerae quorum light production without autoinducers, primary screen, BH1578 luxS cqsA deficient, single point. V. cholerae BH1578 lux reporter, luminescence, 6 h. activation, % at 18.7 µM. actives 0.16% (n = 350,000). AID 588436, 2011; in the data active means activation mostly above about 9.7%, no sharp cut-off
Mtb hypoxia rep = PubChem AID 1159583. fluorescence inhibition, % (test concentration not listed). actives 0.1% (n = 300,000). M. tuberculosis hypoxia-regulated fluorescent reporter, fluorescence; in the data active means fluorescence inhibition mostly above about 23%, no sharp cut-off; inactive means mostly below about 17%
MazF activator = activators of E. coli MazEF toxin-antitoxin RNase, primary screen, biochemical, fluorescence, uHTS; actives 0.32% (n = 350,000); AID 504720, 2011; FAM/BHQ RNA-DNA oligo cleavage fluorescence, 5 h; Endoribonuclease toxin MazF (Escherichia coli (strain K12)), P0AE70; activation, % at 20 µM; in the data active means activation above about 50%
Target sequence (P0AE70 whole entry, looked up): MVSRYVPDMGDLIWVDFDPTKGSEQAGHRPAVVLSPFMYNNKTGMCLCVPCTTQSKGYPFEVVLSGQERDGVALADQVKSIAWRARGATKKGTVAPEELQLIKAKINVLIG
PriA SSB inh = inhibitors of Klebsiella pneumoniae PriA binding to SSB C-terminal tail, primary screen, biochemical, AlphaScreen; PriA–SSB C-terminal tail interaction (Klebsiella pneumoniae); AlphaScreen SSBct-PriA binding, biotinylated peptide; inhibition, % at 33 µM; actives 0.6% (n = 430,000); AID 1272365, 2023; in the data active means inhibition mostly above about 37%, no sharp cut-off; inactive means mostly below about 20%;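 further: plate controls were negative control peptide for no effect and reference peptide for full effect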
Active calls of the source: *; i = inactive; / = no result shown; + = active, no number; ! = a repeat was not active. The list is not random: actives were taken first. Their share in the collection is about 0.94%.

SMILES	Vc quorum ag	Mtb hypoxia rep	MazF activator	PriA SSB inh
O=[N+]([O-])c1cccc(-c2nc(-c3ccccc3)c(-c3cccs3)[nH]2)c1	i	2	20	-4
CC(CC(=O)Nc1nc(-c2ccccn2)cs1)NC(=O)c1ccccc1 (stereo not drawn)	/	/	/	75*
O=C(CSc1nnc(-c2ccccn2)n1Cc1ccco1)Nc1ccccc1F	/	/	/	38
c1ccc(-c2nnc3sc(-c4ccccn4)nn23)cc1	/	/	/	45
CN1OC[C@@H]2CN(C(=O)C(C)(C)C)[C@H](c3cccc(Br)c3)C[C@@H]21	0	/	53*	-1
CCOCN(C(=O)Cn1c(CN2CCOCC2)nc2ccccc21)c1c(C)cccc1CC	/	/	/	2
COc1ccc(CCC(=O)NCCn2ccnc2-c2ncccn2)cc1	/	/	/	96*
Cc1ccc(NS(=O)(=O)c2ccc(NC(=O)c3cccs3)cc2)cc1	/	-1	74*	-14
O=C(NCCOc1ccc2c(c1)OCO2)c1ccco1	/	/	/	11
c1coc(Cn2c(SCc3nc4ccccc4[nH]3)nnc2-c2cnccn2)c1	0	3	-1	6
CCOc1ccc2oc(C(=O)OCC(=O)NCc3ccc(OC)cc3)c(C)c2c1	-1	32*	0	-7
CN(c1ccc(C(=O)NCc2cccnc2)cc1)S(=O)(=O)c1ccc(Cl)cc1	0	-3	5	9
Cc1ccc(S(=O)(=O)N(CC(=O)N/N=C/c2cccc(C)c2)c2cccc3cccnc23)cc1	-1	/	6	/
CC1=CC(=O)C=C/C1=C(\c1ccc(O)cc1C)c1ccccc1S(=O)(=O)O	/	/	/	-14
CCCCc1ccc(NC(=O)c2cc(=O)c(OCC)co2)cc1	/	/	/	-23
O=S(=O)(NCCn1ccnc1-c1ncccn1)c1ccc(OC(F)(F)F)cc1	/	/	/	1
CCn1ccc(C(=O)Nc2nc(-c3ccc(OC)c(C)c3)cs2)n1	/	/	/	-3
CCOC(=O)CCC(=O)NCCn1nc(-c2cccs2)cc1C	/	/	/	-5
COc1cc(OC)cc(C(=O)Nc2nc(CC(=O)N3c4ccccc4CC3C)cs2)c1 (stereo not drawn)	/	/	/	24
O=Nc1c(O)[nH]c2ccc(F)cc12	0	-1	7	4
O=C(O)c1ccc2c(n1)NCCC2	/	/	/	94*
COc1cc(/C=N/NC(=O)c2cccc(Cl)c2)ccc1Oc1ccc([N+](=O)[O-])cn1	/	/	/	i
CS(=O)(=O)c1ccc(N)c([N+](=O)[O-])c1	/	/	/	0
COc1ccc(OC)c(N)c1	3	-2	-4	74*
CCCCn1c(NC(=O)c2ccccc2)c(C#N)c2nc3ccccc3nc21	4	2	-13	56*
SMILES	Vc quorum ag	Mtb hypoxia rep	MazF activator	PriA SSB inh
COc1ccc(S(=O)(=O)C2CCN(C(=O)c3ccno3)CC2)cc1	/	/	/	-7
Cc1nc2ccccc2c(=O)n1NC(=O)c1ccc(Cl)c(Cl)c1	328*	13	3	-1
c1ccc(-c2nnc(SCc3nc4ccccc4[nH]3)n2Cc2ccco2)nc1	0	-1	-4	88*
CCS(=O)(=O)N1CCc2nc(-c3ccccc3)sc2C1	-6	12	14	91*
O=c1[nH]c2ccc(NCc3ccccc3OCc3ccc(Cl)cc3)cc2[nH]1	1	2	12	92*
Cc1cc(NCCCn2ccnc2)n2ncc(-c3ccc(Cl)cc3)c2n1	-1	/	3	43*
COc1ccc(NC(=O)CN(C)S(=O)(=O)c2ccccc2)c([N+](=O)[O-])c1	0	17	263*	-6
O=C(c1ccc(-n2cncn2)nn1)N1CCN(S(=O)(=O)C2CC2)CC1	/	/	/	-36
CN(C(=O)COc1ccccc1)C1CCS(=O)(=O)C1 (stereo not drawn)	0	1	-5	-12
CCC(C)n1c(NC(=O)c2ccccc2)c(C#N)c2nc3ccccc3nc21 (stereo not drawn)	0	/	4	58*
CC(=NNC(=S)N1CCN(c2ccccn2)CC1)c1nccs1	-1	/	12	92*
CCN1CCCc2cc(CCNC(=O)NC(C)(C)C)ccc21	/	/	/	44*
O=C1c2ccccc2C(Nc2ccc(S(=O)(=O)N3CCCCCC3)cc2)N1c1ccccn1 (stereo not drawn)	0	6	94*	3
Oc1ccc(Br)c2cccnc12	/	/	/	52
Cn1cccc1/C=N\NC(=O)C1COc2ccc(C(C)(C)C)cc2O1 (stereo not drawn)	i	/	1	/
ON=C1c2ccccc2-c2ccccc21	-1	-17	3	-6
COc1ccccc1NC(=O)CS(=O)(=O)c1cccs1	/	/	/	8
CCOC(=O)c1ccccc1NC(=O)C1=COCCO1	i	0	-5	-13
Cc1cc(C2C(C#N)=C(N)OC3=C2C(=O)CCC3)c(C)s1 (stereo not drawn)	10	/	2	-5
O=C1Nc2ccccc2SC1=Cc1ccccc1	0	/	-25	/
CO[C@@]12[C@H](COC(N)=O)C3=C(C(=O)C(C)=C(N)C3=O)N1C[C@@H]1N[C@@H]12	58*	/	7	-5
Cc1cccc(NC(=O)CSc2nc(=O)n(CCCN3CCOCC3)c3c2CCCC3)c1	-1	3	3	0
CC(C)(C)C1CCC(=NNS(=O)(=O)c2ccc(Br)cc2)CC1 (stereo not drawn)	-5	/	66*	-9
Nc1ccc(C2(c3ccc(N)cc3)c3ccccc3-c3ccccc32)cc1	-1	50*	-1	62
O=C(Cc1ccccc1)NCCS(=O)(=O)N1CCN(c2cccc(Cl)c2)CC1	0	-6	-6	-2
SMILES	Vc quorum ag	Mtb hypoxia rep	MazF activator	PriA SSB inh
Oc1c(C2=NCCNC(C(F)(F)F)=C2)ccc2ccccc12	0	16	20	45*
Fc1ccc(CSc2nc3ccccc3[nH]2)c2ccccc12	2	/	54*	-22
O=C(O)c1ccc(O)c2ncccc12	3	/	/	/
O=C(CSC1=NNC(c2ccccn2)S1)Nc1ccccc1 (stereo not drawn)	i	6	7	87*
COCCCn1c(=O)/c(=C/c2ccccc2OC(F)F)s/c1=C(\C#N)C(=O)NCCOC	-1	6	72*	-7
Clc1nc(-c2ccccn2)nc2scc(-c3ccccc3)c12	0	-1	1	-9
O=C(NCCn1ncc2c(N3CCOCC3)ncnc21)c1cccs1	/	/	/	-17
Cn1c(=O)c(=O)n(C)c2cc(S(=O)(=O)N3CCN(c4ccc(F)cc4)CC3)ccc21	0	-3	1	-4
Cc1ccc(SCCC(=O)Nc2nc(-c3ccc(Cl)s3)cs2)cc1	/	/	/	-4
O=C(Oc1c(CN2CCOCC2)cc(Cl)c2cccnc12)c1cccs1	i	-6	1	91*!
O=C(NCCOc1ccc(-c2cccs2)nn1)Nc1ccc(Cl)cc1Cl	/	/	/	1
C/C(=N\NS(=O)(=O)c1ccc([N+](=O)[O-])cc1)c1c[nH]c2ccccc12	0	/	52*	/
CCN1CCCc2cc(CCNC(=O)C(=O)NCCOC)ccc21	/	/	/	68*
